Shn3 3UTR inh: Schnurri-3 reporter inhibition in Clone20 osteoblasts | Clone20 osteoblast Shn3 3'UTR firefly luciferase, 24 h | inhibition, % at 12.5 µM | 360,000 tested, 0.52% active;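 active = mean inhibition of at least 75% with every replicate also reaching 75%; inconclusive = mean inhibition at least 75% but some replicate below; inactive = mean inhibition below 75%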;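 note: 0% = median of neutral control wells and 100% = pilot-screen positive control compound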
HIF-2a block: inhibitors of HIF-2a; AID 624352; 786-0 RCC cells HIF-2a reporter, luciferase luminescence, overnight; inhibition, % at 18.8 µM; 360,000 tested, 0.72% active;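 active = inhibition of the luminescence signal of 40% or more relative to plate controls, in a single-dose primary screen at 18.75 µM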
TRPM1 prom inh: reduces MITF-dependent TRPM1 promoter luciferase signal; inhibition, % at 12.5 µM; SK-MEL-5 TRPM1 promoter luciferase, 24 h; AID 488899; 330,000 tested, 0.83% active;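 active = mean inhibition across replicates of 60% or more, whatever share of single replicates reaches that level; inconclusive = some that reach 60%, reason not given; inactive = mean inhibition across replicates below 60%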
PAX8 inh HTS: PAX8 transcriptional activity inhibition. RMG-I TPO-luciferase reporter, SteadyGlo, 24 h. inhibition, % at 12.6 µM. 360,000 tested, 1.2% active;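 active = mean replicate inhibition at least 60% with every replicate also reaching 60%; inconclusive = only one of the two criteria is met; inactive = mean below 60% and not all replicates reaching 60%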;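 note: luciferase light reporting Pax8 driven TPO promoter activity; plate controls were median of neutral control wells for no effect and mitoxantrone controls for full effect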
EBV LMP1 NFkB: inhibitors of Epstein-Barr LMP1-induced NF-kappaB reporter | LMP1-induced NF-kappaB luciferase reporter cells, luminescence | inhibition, % at 12.5 µM | 350,000 tested, 0.69% active | AID 504558; in the data active = inhibition above about 41%; inconclusive = no clear call, values can overlap the other calls;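 note: 0% = neutral control wells and 100% = reference inhibitor control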
Peg3 promoter: Peg3 promoter activity inhibition; HeLa PEG-Prom luciferase reporter, luminescence, overnight; inhibition, % at 20 µM; 360,000 tested, 1.7% active; AID 588405;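 active = inhibition of at least 50% at 20 µM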
* hit, by the source's call; u = inconclusive; x = no result shown. An excerpt weighted towards active compounds, which were near 2.8% of everything screened.

SMILES	Shn3 3UTR inh	HIF-2a block	TRPM1 prom inh	PAX8 inh HTS	EBV LMP1 NFkB	Peg3 promoter
NS(=O)(=O)c1ccc(NC(=O)c2cc(Cl)sc2Cl)cc1	12	-18	5	63*	1	-40
O=C(Nc1ccc(Cl)cc1)N[C@H]1CC[C@@H](CCNC(=O)c2cc(Cl)cc(Cl)c2)O[C@@H]1CO	x	x	x	17	x	x
C[C@@H]1CN([C@H](C)CO)C(=O)c2cc(C3=CCCC3)cnc2O[C@H]1CN(C)S(C)(=O)=O	x	x	x	-2	x	x
CC(=O)Nc1cccc(NC(=O)C(=O)Nc2ccc3c(c2)N(C(=O)C2CC2)CCC3)c1	-39	-151	-55	-49	-8	-62
CCOc1ccc(CNc2nnnn2C)cc1	10	12	-7	-1	-8	8
CC(C)c1ccc(S(=O)(=O)/N=C2/C=C(Sc3ncn[nH]3)C(=O)c3ccccc32)cc1	79	49*	60	x	-1	64*
N=C1S/C(=C\c2cccc3ccccc23)C(=O)N1c1ccc(F)cc1	23	2	1	x	-9	35
CCCNC(=O)Nc1ccc2c(c1)OC[C@H](C)N(CC1CCCC1)C[C@@H](C)[C@H](OC)CN(C)C2=O	x	x	x	18	x	x
Cc1ccc(C2CC(C(F)F)n3ncc(C(=O)Nc4cnn(Cc5ccccc5C)c4)c3N2)cc1 (centres undefined)	9	-6	0	x	-15	61*
O=C(O)CC1NC(=S)N(Cc2ccccc2)C1=O (centres undefined)	-2	3	x	3	12	52*
Cc1ccc(S(=O)(=O)N2c3ccccc3-c3c(ssc3=S)C2(C)C)cc1	13	23	9	-9	58*	41
CC(C)C1C(=O)N(Cc2cn(CCC3OCCCO3)nn2)CCS(=O)(=O)N1Cc1ccc(-c2ccc(Cl)c(Cl)c2)cc1 (centres undefined)	17	-27	x	35	8	88*
O=C(c1cccs1)N1CC=C(c2ccccc2)CC1	-33	-110	-27	-48	73*	-106
CCCCn1c(CN(C)Cc2ccccc2)nc2c1c(=O)n(C)c(=O)n2C	87*	15	19	x	12	16
C[C@H]1CN([C@@H](C)CO)S(=O)(=O)c2ccc(C#Cc3ccc(F)cc3)cc2O[C@H]1CN(C)C(=O)NC1CCCCC1	x	x	x	78*	x	x
NCC1CCN(c2nc3ccccc3c3c2CCCC3)CC1	0	-5	4	16	-3	102*
COC(=O)C[C@H]1C[C@H]2c3cc(NC(=O)Nc4ccc(C(F)(F)F)cc4)ccc3O[C@H]2[C@H](CO)O1	x	x	x	4	x	x
Brc1ccc2[nH]c3c(c2c1)CCC3	5	-17	-3	-20	-2	14
C/C=C/c1ccc2c(c1)O[C@@H](CN(C)C(=O)c1cnccn1)[C@@H](C)CN([C@@H](C)CO)S2(=O)=O	x	x	x	-6	x	x
Cc1cc(NC(=O)c2ccc(C)s2)n(-c2nc3ccccc3[nH]2)n1	16	-28	-7	-39	67*	31
CCOc1ccc(CCn2c(-c3ccco3)nc3ccccc3c2=O)cc1OCC	11	-59	-1	x	36	54*
O=[N+]([O-])c1ccc(NC(c2ccccc2)c2ccc3cccnc3c2O)cc1 (centres undefined)	91*	21	74*	83*	57*	58*
C[C@@H]1CCCCO[C@@H](CN(C)Cc2ccncc2)[C@H](C)CN([C@@H](C)CO)C(=O)c2cc(NC(=O)Nc3ccc(C(F)(F)F)cc3)ccc2O1	x	x	x	93*	x	x
COc1ccc([N+](=O)[O-])cc1NC(=S)NC(NC(=O)C(c1ccccc1)c1ccccc1)C(Cl)(Cl)Cl (centres undefined)	45	-10	19	x	37	50*
CCc1cnc(N2[C@@H](C#N)[C@@H](c3ccc(C#CCC4CCCC4)cc3)[C@@H]2CO)s1	x	x	x	73*	x	x
SMILES	Shn3 3UTR inh	HIF-2a block	TRPM1 prom inh	PAX8 inh HTS	EBV LMP1 NFkB	Peg3 promoter
COc1ccc(NC(=O)N2CCCCN3[C@H](CO)[C@H](c4ccc(C#Cc5ccccc5)cc4)[C@H]3C2)cc1	x	x	x	82*	x	x
CN1C(=O)c2cc(NS(C)(=O)=O)ccc2OC[C@H]2O[C@H](CC(=O)NCc3ccc(-c4ccccc4)cc3)CC[C@H]21	x	x	x	-3	x	x
CC1(C)CC(=O)C=C(NC2=CC3OC(c4ccccc4)OCC3OC2=O)C1 (centres undefined)	7	40	71*	u	-24	64*
C[C@H](CO)N1C[C@H](C)[C@H](CN(C)Cc2ccc(C(=O)O)cc2)OCCCC[C@H](C)Oc2ccc(NS(=O)(=O)c3ccccc3)cc2C1=O	x	x	x	-20	x	x
Cc1cccnc1C(NC(=O)C1CCN(Cc2ccc(Oc3ccccc3)cc2)CC1)c1ccccc1 (centres undefined)	13	3	x	x	x	14
CN(C)CCCN(C(=O)c1ccc(Cl)s1)c1nc2cc3c(cc2s1)OCO3	-29	-37	83*	-3	-3	-28
COc1ccc(C#Cc2ccc([C@@H]3[C@H]4CN(C(=O)Nc5cccc(F)c5)CCCCN4[C@H]3CO)cc2)cc1	x	x	x	15	x	x
COc1ccc(S(=O)(=O)Nc2ccc3c(c2)C(=O)N([C@@H](C)CO)C[C@@H](C)[C@@H](CN(C)S(=O)(=O)c2ccc(C)cc2)OCCCC[C@H](C)O3)cc1	x	x	x	-1	x	x
CNC[C@@H]1Oc2ccc(NC(=O)NC3CCCCC3)cc2CC(=O)N([C@H](C)CO)C[C@H]1C	x	x	x	4	x	x
Cn1cnc(S(=O)(=O)N2[C@@H]3CNC[C@H]2C3c2ccc(-c3ccncc3)cc2)c1 (some centres undefined)	x	x	x	-3	x	x
COc1ccc(S(=O)(=O)N(C)C[C@@H]2Oc3c(NC(=O)Nc4ccc(C(F)(F)F)cc4)cccc3C(=O)N([C@@H](C)CO)C[C@H]2C)cc1	x	x	x	5	x	x
COc1ccccc1-c1nnc(NC(=O)CCS(=O)(=O)c2ccc(F)cc2)o1	-22	7	x	74*	7	-1
CCCNC(=O)Nc1ccc2c(c1)C(=O)N(C)C[C@H](OC)[C@@H](C)CN(C(=O)C1CCCCC1)[C@@H](C)CO2	x	x	x	-2	x	x
COc1cc(OC)c(/C=C2\SC(=O)N(CC(=O)Nc3ccccc3F)C2=O)c(OC)c1	5	30	7	21	44*	47
O=C(Nc1ccc(C(F)(F)F)cc1)c1cc(-c2cccnc2)nc2ccc(Br)cc12	34	-3	2	x	-10	42
CN(C(=O)COC(=O)c1ccc(C(C)(C)C)cc1)C1CCS(=O)(=O)C1 (centres undefined)	-2	2	-7	-6	-1	-10
O=C(NN=Cc1cccc2ccccc12)C(=O)NN=Cc1cccc2ccccc12	19	2	0	3	-26	51*
CC(C)C#Cc1cnc2c(c1)C(=O)N([C@@H](C)CO)C[C@@H](C)[C@@H](CN(C)Cc1ccccn1)O2	x	x	x	-9	x	x
C#CCOCCOCCOCCNc1nc(N2CCN(C(=O)CCCCCCCCCCNC(=O)Cn3cc(CCCCCN)nn3)CC2)nc(N2CCN(C(=O)CCCCCCCCCCNC(=O)[C@H]([C@@H](C)CC)n3cc(CCCCN=C(N)N)nn3)CC2)n1	27	-16	75*	x	-7	25
O=C(Nc1cccc(-c2cnc3ccccc3n2)c1)c1cccc(NC(=O)c2ccco2)c1	24	-69	36	72*	-45	46

Bioassay records deposited in PubChem by several laboratories.
